In PubChem BioAssay (Tox21):
Unmarked numbers belong to inactive results. Results filed as inconclusive are left out. Where a call stands in place of a potency, no number is given. Active and inactive are the calls of the source. Unless noted, the call rests on the fitted dose curve; in most records, active means well fitted curve in the direction sought with a large enough effect in the repeat runs; inconclusive means weak or mixed curves; inactive means no such curve, though single readings can be large; an effect the other way counts as inactive or inconclusive.

Columns and labels:
[1] = molecular target: Luciferin 4-monooxygenase (Photinus pyralis) (UniProt P08659); assay: qHTS assay to identify small molecule inhibitors of firefly luciferase (AID 1224835); further: nearly all actives have a fitted effect of over 25% in size; further: potency means the concentration at half of the fitted maximal effect
Sequence of Luciferin 4-monooxygenase (Photinus pyralis) (P08659 whole entry, looked up): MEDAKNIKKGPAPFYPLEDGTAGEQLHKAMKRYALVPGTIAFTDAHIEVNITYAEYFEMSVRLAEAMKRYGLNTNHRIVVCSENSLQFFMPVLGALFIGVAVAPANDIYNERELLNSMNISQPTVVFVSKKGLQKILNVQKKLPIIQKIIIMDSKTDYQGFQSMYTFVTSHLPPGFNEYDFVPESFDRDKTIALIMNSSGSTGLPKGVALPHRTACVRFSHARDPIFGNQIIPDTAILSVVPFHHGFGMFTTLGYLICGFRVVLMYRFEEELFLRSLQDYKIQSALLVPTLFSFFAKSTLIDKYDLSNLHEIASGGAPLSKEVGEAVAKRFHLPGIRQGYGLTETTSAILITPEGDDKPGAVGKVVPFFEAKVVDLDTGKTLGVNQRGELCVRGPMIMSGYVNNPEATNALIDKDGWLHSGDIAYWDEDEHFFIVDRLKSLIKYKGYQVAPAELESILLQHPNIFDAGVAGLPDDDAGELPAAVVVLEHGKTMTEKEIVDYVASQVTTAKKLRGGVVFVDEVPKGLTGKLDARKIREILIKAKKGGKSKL
Procedure, shortened: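 Biochemical qHTS: compounds run as interplate titrations against purified firefly enzyme, with D-luciferin and ATP each at its KM concentration. Light output recorded by CCD imaging.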

[2] = qHTS assay to identify small molecule agonists of the constitutive androstane receptor (CAR) signaling pathway - cell viability counter screen (AID 1224836); further: nearly all actives have a fitted effect of over 45% in size; further: potency means the concentration at half of the fitted maximal effect
Procedure, shortened: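 HepG2-CYP2B6-hCAR, 2500 cells/well, 4 h pre-incubation; cpd 15 conc + PK11195 0.75 uM final; 23 h, 37 C/5% CO2; CellTiter-Fluor, fluorescence.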

[3] = qHTS assay to identify small molecule antagonists of the constitutive androstane receptor (CAR) signaling pathway - cell viability counter screen (AID 1224837); further: nearly all actives have a fitted effect of over 45% in size; further: potency means the concentration at half of the fitted maximal effect
Procedure, shortened: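 Counter screen run in HepG2-CYP2B6-hCAR cells: 4 hr settle, compound titration (15 concentrations) with 50 nM CITCO, 23 hr at 37 C/5% CO2, CellTiter-Fluor fluorescence.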

[4] = molecular target: Nuclear receptor subfamily 1 group I member 3 (Homo sapiens) (UniProt Q14994); assay: qHTS assay to identify small molecule antagonists of the constitutive androstane receptor (CAR) signaling pathway (AID 1224838);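 further: HepG2 cells stably expressing hCAR with CYP2B6 luciferase reporter stimulated by CITCO; nearly all actives have a fitted effect of over 40% in size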; further: potency means the concentration at half of the fitted maximal effect
Sequence of Nuclear receptor subfamily 1 group I member 3 (Homo sapiens) (Q14994 whole entry, looked up): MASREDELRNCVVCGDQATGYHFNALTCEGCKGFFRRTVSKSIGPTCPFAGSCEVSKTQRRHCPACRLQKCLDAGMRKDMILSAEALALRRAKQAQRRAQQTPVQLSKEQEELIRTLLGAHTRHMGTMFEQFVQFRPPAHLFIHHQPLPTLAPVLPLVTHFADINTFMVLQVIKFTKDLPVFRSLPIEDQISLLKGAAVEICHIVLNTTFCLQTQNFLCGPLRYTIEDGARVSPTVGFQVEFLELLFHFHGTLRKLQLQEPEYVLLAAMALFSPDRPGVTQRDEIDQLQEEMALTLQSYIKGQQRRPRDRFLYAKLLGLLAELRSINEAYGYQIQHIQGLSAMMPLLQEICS
Procedure, shortened: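 Cell line: HepG2 double-stable for hCAR and CYP2B6-2.2kb reporter. Agonist: CITCO, 50 nM final. Compounds: 15 concentrations, 24 h, 37 C. Detection: ONE-Glo luminescence.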

[5] = molecular target: Nuclear receptor subfamily 1 group I member 3 (Homo sapiens) (UniProt Q14994); assay: qHTS assay to identify small molecule agonists of the constitutive androstane receptor (CAR) signaling pathway (AID 1224839);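 further: HepG2 cells stably carrying human CAR and a CYP2B6 luciferase reporter; nearly all actives have a fitted effect of over 15% in size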
Procedure, shortened: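 HepG2-CYP2B6-hCAR cells, 2500/well, 4 h pre-incubation; compounds 15 conc.; PK11195 0.75 uM final; 24 h, 37 C/5% CO2; ONE-Glo luciferase read.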

[6] = qHTS assay to identify small molecule antagonists of the estrogen related receptor signaling pathway with the pleiotropic PPARgamma coactivator (PGC) from Tox21 10K library - cell viability counter screen (AID 1224840; active means well fitted cell-killing curve with a large enough effect in the repeat runs, not every such curve was filed as active; further: nearly all actives have a fitted effect of over 40% in size; further: potency means the concentration at half of the fitted maximal effect)
Procedure, shortened: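 Following seeding of 2,000 PGC/ERR cells/well and 6 hours' incubation, test compounds were delivered in DMSO. The plates then sat 17.5 hours at 37 C before a fluorogenic live-cell protease reagent (CellTiter-Fluor) was read after 30 min.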

[7] = molecular target: Thyrotropin receptor (Homo sapiens) (UniProt P16473); assay: qHTS assay to identify small molecule agonists of the thyroid stimulating hormone receptor (TSHR) signaling pathway (AID 1224843; calls by dose curve; further: nearly all actives have a fitted effect of over 45% in size)
Sequence of Thyrotropin receptor (Homo sapiens) (P16473 whole entry, looked up): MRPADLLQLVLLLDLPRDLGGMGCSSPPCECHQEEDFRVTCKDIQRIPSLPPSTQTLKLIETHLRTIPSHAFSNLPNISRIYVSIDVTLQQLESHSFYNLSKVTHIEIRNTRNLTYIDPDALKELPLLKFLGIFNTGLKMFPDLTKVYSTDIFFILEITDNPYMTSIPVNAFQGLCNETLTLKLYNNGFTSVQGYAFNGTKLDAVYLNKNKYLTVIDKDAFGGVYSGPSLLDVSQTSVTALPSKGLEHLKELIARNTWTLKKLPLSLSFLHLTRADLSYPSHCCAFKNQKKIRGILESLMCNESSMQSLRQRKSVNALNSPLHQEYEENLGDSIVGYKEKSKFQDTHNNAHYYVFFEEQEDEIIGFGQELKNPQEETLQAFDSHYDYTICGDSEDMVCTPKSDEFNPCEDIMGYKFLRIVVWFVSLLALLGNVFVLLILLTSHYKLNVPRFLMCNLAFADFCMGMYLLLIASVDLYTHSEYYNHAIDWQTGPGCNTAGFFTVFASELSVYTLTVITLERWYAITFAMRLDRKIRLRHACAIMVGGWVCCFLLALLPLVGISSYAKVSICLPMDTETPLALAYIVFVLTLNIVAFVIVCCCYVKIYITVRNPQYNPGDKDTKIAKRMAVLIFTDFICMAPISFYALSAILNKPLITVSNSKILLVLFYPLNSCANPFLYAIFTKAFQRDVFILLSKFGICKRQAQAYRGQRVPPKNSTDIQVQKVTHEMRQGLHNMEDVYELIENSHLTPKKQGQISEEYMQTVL
Procedure, shortened: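 TSHR-HEK293 cells in agonist mode, 30 min room-temperature step, then cAMP measured by competitive HTRF (cAMP-d2 with anti-cAMP cryptate) after 1 h at room temperature. Tested at 15 concentrations in triplicate.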

[8] = qHTS assay to identify small molecule agonists of the hypoxia (HIF-1) signaling pathway - cell viability counter screen (AID 1224844; calls by dose curve; further: nearly all actives have a fitted effect of over 50% in size)
Procedure, shortened: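 Cells (HRE-bla ME-180, 2,000 per well) sat 5 hrs at 37C, got compound for 17 hrs, were read for CCF4-AM FRET, and were finally lysed with CellTiter-Glo for a 30 min room-temperature luminescence read.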

[9] = qHTS assay to identify small molecule agonists of H2AX (AID 1224845; active means well fitted activation curve with a large enough effect in the signal ratio in the repeat runs, not every such curve was filed as active; the % refers to the signal ratio)
Procedure, shortened: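 Wild-type CHO-K1 cells, plated overnight, exposed 3hr at 37C to 15 concentrations (0.76% DMSO final). Lysed, then HTRF anti-pH2AX (S139) cryptate and anti-H2AX-d2 antibodies, 24 hr room temperature; 665/620 nm emission read.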

[10] = qHTS assay to identify small molecule agonists of the hypoxia (HIF-1) signaling pathway (AID 1224846; active means well fitted activation curve with a large enough effect in the signal ratio in the repeat runs, not every such curve was filed as active; the % refers to the signal ratio)
Procedure, shortened: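 A low-serum medium (0.5% dialyzed FBS) holding 2,000 HRE-bla ME-180 cells per well is preincubated for 5 hrs, dosed with compounds by pintool, and kept a further 17 hrs at 37C, 5% CO2 before CCF4-AM FRET detection of beta-lactamase.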

[11] = qHTS assay to identify small molecule agonists of H2AX - cell viability counter screen (AID 1224847; calls by dose curve; further: top concentration of the series differs between compounds; nearly all actives have a fitted effect of over 30% in size)
Procedure, shortened: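 Cells plated first: CHO-K1, 1000 per well in 10% FBS medium, incubated overnight at 37C. Then 15-point compound titration added (final DMSO 0.76%) for 3 hr. Finally CellTiter-Glo added and luminescence read.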

[12] = qHTS RealTime-Glo MT Cell Viability Assay in HepG2 cells - 24 hour (AID 1224867); further: nearly all actives have a fitted effect of over 50% in size; further: potency means the concentration at half of the fitted maximal effect
Procedure, shortened: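 Cell number in HepG2 cultures estimated from NanoLuc luminescence generated by metabolic reduction of a prosubstrate by living cells. The homogeneous, nonlytic format allowed repeated reads at 0, 8, 16, 24, 32 and 40 h of compound exposure.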

[13] = qHTS RealTime-Glo MT Cell Viability Assay in HEK293 cells - 32 hour (AID 1224868); further: top concentration of the series differs between compounds; nearly all actives have a fitted effect of over 50% in size
Procedure, shortened: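 Homogeneous bioluminescent viability format in HEK293 cells (600 cells/well). Following 5 h at 37 C/5% CO2, 23 nL compound was pintooled; the signal was measured repeatedly during 40 h incubation.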

[14] = A CellTox Green Cytotoxicity Assay to monitor cytotoxicity in HEK293 cells - 0 hour (AID 1224869); further: nearly all actives have a fitted effect of over 50% in size
Procedure, shortened: (§1)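 Fluorescence intensity, read at 0, 8, 16, 24, 32 and 40 h of compound treatment, reflected dye binding to DNA of dead HEK293 cells; compounds (23 nL, DMSO) were added 5 h after plating cells with reagent.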

[15] = qHTS RealTime-Glo MT Cell Viability Assay in HepG2 cells - 40 hour (AID 1224870); further: nearly all actives have a fitted effect of over 50% in size; further: potency means the concentration at half of the fitted maximal effect
Procedure, shortened: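 HepG2 cells (600/well) mixed with RealTime-Glo MT reagent, settled 5 h at 37 C/5% CO2 before compound addition. Nonlytic NanoLuc luminescence from viable-cell prosubstrate reduction read repeatedly during 40 h treatment at 37 C.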

[16] = A CellTox Green Cytotoxicity Assay to monitor cytotoxicity in HEK293 cells - 40 hour (AID 1224871); further: nearly all actives have a fitted effect of over 45% in size
Procedure, shortened: as §1

[17] = qHTS assay to identify small molecule agonists of the estrogen related receptor signaling pathway with the pleiotropic PPARgamma coactivator (PGC) from Tox21 10K library (AID 1224842); further: nearly all actives have a fitted effect of over 15% in size
Procedure, shortened: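 PGC/ERR reporter cell line, 2,000 cells per well, incubated 6 h at 37 C before 23 nL compound in DMSO was added. After 18 h at 37 C, One-Glo luminescence read following 30 min at room temperature.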

[18] = qHTS assay to identify small molecule antagonists of the estrogen related receptor (ERR) signaling pathway from Tox21 library (AID 1224848); further: nearly all actives have a fitted effect of over 50% in size; further: potency means the concentration at half of the fitted maximal effect
Procedure, shortened: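 ERR reporter cell line (from NTP) seeded 2,000 cells/well, rested 6 h at 37 C/5% CO2, then pin-dosed with compounds in DMSO. After 18 h at 37 C, ONE-Glo added; luminescence read after 30 min at room temperature.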

[19] = qHTS assay to identify small molecule agonists of the estrogen related receptor (ERR) signaling pathway from Tox21 library (AID 1224849; calls by dose curve; further: nearly all actives have a fitted effect of over 15% in size); conditions: ERR reporter cell line, ONE-Glo luciferase, 18 h
Procedure, shortened: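 Screening used an NTP-provided ERR luciferase cell line. Compounds in DMSO were added 6 h after seeding and left 18 h at 37 C before a 30 min ONE-Glo step and luminescence reading.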

Row | Structure (SMILES) | Potency [1] | Potency [2] | Potency [3] | Potency [4] | Potency [5] | Potency [6] | Potency [7] | Potency [8] | Potency [9] | Potency [10] | Potency [11] | Potency [12] | Potency [13] | Potency [14] | Potency [15] | Potency [16] | Potency [17] | Potency [18] | activity change, positive = activation ([19]; at 42.5 µM (top of the series)) [%] | activity change, positive = activation ([19]; at 92.4 µM (top of the series)) [%]
1 | CCC(CC)C(C)CCOC(C)=O (stereo not drawn) | inactive | inactive | inactive | inactive | inactive | inactive | inactive | inactive | inactive | inactive | inactive | inactive | inactive | inactive | inactive | inactive |  |  |  | 
2 | C=Cc1cccc(C)c1 | inactive | inactive | inactive | inactive | inactive | inactive | inactive | inactive | inactive | inactive | inactive | inactive |  | inactive | inactive | inactive |  |  |  | 
3 | COc1ccc2cc1Oc1ccc(cc1)C[C@H]1c3c(cc4c(c3Oc3cc5c(cc3OC)CCN(C)[C@@H]5C2)OCO4)CCN1C | inactive | 26.6 µM (active) | 23.7 µM (active) | 23.7 µM (active) | inactive | 21.1 µM (active) | inactive | inactive |  |  |  | 23.9 µM (active) |  | inactive | 23.9 µM (active) |  | inactive | 29.8 µM (active) | -56.4 | 
4 | CCCNCCC | inactive | inactive | inactive | inactive | inactive | inactive | inactive | inactive | inactive | inactive | inactive | inactive | inactive |  | inactive | inactive |  |  |  | 
5 | CC(C(=O)O)c1ccc2c(c1)[nH]c1ccc(Cl)cc12 (stereo not drawn) | 34.7 µM (active) | inactive | inactive | inactive | inactive | inactive | inactive | inactive | inactive | inactive | inactive | inactive |  | inactive | inactive | inactive |  |  |  | 
6 | CN(C)CCN1CCN(c2cccc(Cl)c2)C1=O | inactive | inactive | inactive | inactive | inactive | inactive | inactive | inactive | inactive | inactive | inactive | inactive |  | inactive | inactive | inactive |  |  |  | 
7 | CC1(C)CC(O)CC(C)(C)N1 | inactive | inactive | inactive | inactive | inactive | inactive | inactive | inactive | inactive | inactive | inactive | inactive | inactive | inactive | inactive | inactive |  |  |  | 
8 | c1cnccn1 | inactive | inactive | inactive | inactive | inactive | inactive | inactive | inactive | inactive | inactive | inactive | inactive | inactive | inactive | inactive | inactive |  |  |  | 
9 | C=C(C)c1cccc(C(=C)C)c1 | inactive | inactive | inactive | inactive | inactive | inactive | inactive | inactive | inactive | inactive | inactive | inactive | inactive | inactive | inactive | inactive |  |  |  | 
10 | Cc1ccc(N/N=c2\c(=O)cc/c(=N\Nc3ccc(S(=O)(=O)O)cc3)c2=O)c(C)c1 | 28.3 µM (active) | 30.6 µM (active) | 48.6 µM (active) | inactive | inactive | 30.6 µM (active) | inactive | inactive |  | inactive |  | inactive | inactive |  | inactive |  | inactive | inactive |  | -2.81
11 | CCCCCCCCCCCC(=O)OCC(C)OC(=O)CCCCC(=O)O (stereo not drawn) | inactive | inactive | inactive | inactive | inactive | inactive | inactive | inactive | inactive |  | inactive | inactive | inactive |  | inactive | inactive | inactive | inactive | -2.88 | 
12 | CC(=O)OCC=C(C)C | inactive | inactive | inactive | inactive | inactive | inactive | inactive | inactive | inactive | inactive | inactive | inactive | inactive | inactive | inactive | inactive |  |  |  | 
13 | OC1CCCc2ccccc21 (stereo not drawn) | inactive | inactive | inactive | inactive | inactive | inactive | inactive | inactive | inactive | inactive | inactive | inactive | inactive | inactive | inactive | inactive |  |  |  | 
14 | CCCCCCCCCCOC(=O)c1ccccc1C(=O)OCCCCCCCC | inactive | inactive | inactive | inactive | inactive | inactive | inactive | inactive | inactive | inactive | inactive | inactive |  | inactive | inactive | inactive |  |  |  | 
15 | NC(=S)NC(N)=S | inactive | inactive | inactive | inactive | inactive | inactive | inactive | inactive | inactive | inactive | inactive | inactive | inactive | inactive | inactive | inactive |  |  |  | 
